The source of these data is ChEMBL document CHEMBL3433997, “St. Jude Leishmania screening dataset” (2016).

Sequence of Solute carrier family 2, facilitated glucose transporter member 1 (Homo sapiens) (P11166 whole entry): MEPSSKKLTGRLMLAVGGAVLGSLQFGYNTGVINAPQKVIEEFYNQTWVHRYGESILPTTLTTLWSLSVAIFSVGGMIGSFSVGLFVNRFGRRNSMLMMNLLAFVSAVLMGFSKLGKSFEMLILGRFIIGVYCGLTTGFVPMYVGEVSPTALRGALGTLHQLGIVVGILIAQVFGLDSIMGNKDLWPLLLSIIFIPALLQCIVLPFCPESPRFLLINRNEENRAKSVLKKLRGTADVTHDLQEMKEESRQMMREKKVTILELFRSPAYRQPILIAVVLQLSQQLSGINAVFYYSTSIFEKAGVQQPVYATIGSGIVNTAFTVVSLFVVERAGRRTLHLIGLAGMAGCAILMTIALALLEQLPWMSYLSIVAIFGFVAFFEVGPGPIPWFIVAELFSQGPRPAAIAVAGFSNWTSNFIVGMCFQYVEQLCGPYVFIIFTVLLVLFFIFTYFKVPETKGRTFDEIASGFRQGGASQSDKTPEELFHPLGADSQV

The first test has as its target Solute carrier family 2, facilitated glucose transporter member 1 (Homo sapiens) (UniProt P11166). The test can be described thus: ST_JUDE_LEISH: Cytotoxicity at 2uM final concentration against transgenic Leishmania Mexicana promastigotes LmGLUT1 that are glucose transport deficient and complemented with the human glucose transporter GLUT1. Activity is measured by DNA content using SYBR green in vitro. In kind it is functional.
Usually inhibition stands for the drop in the measured response relative to a control, in per cent. For `CCNc1cc(C)nc(Nc2ccc(NS(=O)(=O)c3ccccc3)cc2)n1`, the inhibition was found to be 17.8%.

Take `CS(=O)(=O)Cc1ccc(Nc2nccc(-c3c(-c4cccc(NC(=O)c5c(F)cccc5F)c4)nn4ccccc34)n2)cc1`: the inhibition was determined as 38.6%.

Turning to `COc1ccc2nccc(NCC3(O)CCC(NCc4cc5c(cn4)OCCO5)CC3)c2n1` (stereo not given), the inhibition is -1.99%. `c1ccc(C2=NN=C(c3ccccn3)C3C4CC(C23)C2C3CC(c5ccccc53)C42)nc1` (stereo not given): the inhibition turned out to be 5.41%. In the case of `Cc1ccc(NC(=O)NCCCCCN2CCC(c3c[nH]c4ccccc34)CC2)cc1I`, the inhibition came to 3.96%. Same read-out and setting: then `Clc1ccc(Nc2nc(-c3ccccn3)cs2)nc1`, with 67.7%; and `O=C(Nc1ccc(F)cc1)NC1CCN(c2ccnc3cc(Cl)ccc23)C1` (stereo not given), with -0.37%; and `CCOC(=O)Cn1ccc2c(NCc3ccccc3)nc(C)nc21`, with 0.48%. Same read-out and setting: in the case of `O=C(CCc1c[nH]cn1)Nc1ccc(-c2ccc(-c3nc4cc(F)ccc4[nH]3)cc2)cc1` it was 1.4%; in that of `CO/C(=C\C=C\c1cc2cc(Cl)c(Cl)cc2[nH]1)C(=O)NCCCN1CCN(c2ccncc2)CC1`, 4.85%; in that of `COc1cccc(Nc2nccc(NCC(O)c3ccc(C(F)(F)F)cc3)n2)c1` (stereo not given), 7.45%. In the case of `O=C(NC1CCN(Cc2ccsc2)CC1)c1ccc(-c2cccc(C(F)(F)F)c2)s1`, the inhibition stood at 8.18%. Still for that read-out and setting: then `COc1ccc2nccc([C@@H](O)CN3CCC(NCC4COc5ccccc5O4)CC3)c2c1` (stereo not given in full), with 7.53%; and `O=C(Nc1cccc2ccccc12)N1CCc2cc3nccc(N4CCN5CCC[C@H]5C4)c3cc21`, with 5.08%; and `Cc1nc(C)c(-c2ccc(C(=O)c3ccc(Cl)cc3)cc2)c(O)c1Cl`, with 8.16%. On the same count and under the same terms, then `CC(=O)c1ccc2c(c1)C(NC(=O)c1cccc(Cl)c1Cl)C(CO)C(C)(C)O2` (stereo not given), with 1.76%; and `Cc1cc(C(F)(F)F)n2nc(C3CCN(Cc4cc(C)c(O)c(C)c4)C3)cc2n1` (stereo not given), with 4.53%; and `Oc1ccc2nc(N3CCNCC3)nc(NCCCc3ccccc3)c2c1`, with -0.71%. The same measure, in the same setting: in the case of `CCc1cn(CCOC)c2ccc(C(=O)N[C@@H](Cc3ccccc3)[C@H](O)CNC(C)(C)CCCC(C)C)cc12` it was 0.24%; in that of `COc1cc2c(cc1C(F)(F)F)N(C(=O)Nc1ccc(Br)cn1)CC2`, -0.2%. For `N=C(N)c1ccc(NC(=O)c2cc(Sc3ccc(O)c(C(=O)Nc4ccc(C(=N)N)cc4)c3)ccc2O)cc1`, the inhibition amounted to 9.7%. Still for that read-out and setting: in the case of `Cc1cccc2nc(-c3cccc(-c4cccc(NC(=O)c5cccnc5Cl)c4)c3)[nH]c12` it was 1.25%.

Regarding `O=C(Nc1ccc(F)c(F)c1)c1ccc(CN2CCCN(Cc3cccc(O)c3)CC2)cc1`, the inhibition was determined as 3.12%. The same measure, in the same setting: in the case of `COc1ccccc1N1CCN(CCCCN(C(=O)Nc2cccc(Cl)c2)C(=O)Nc2cccc(Cl)c2)CC1` it was 10.6%. Still for that read-out and setting: then `CCN(CC)CCOc1ccc(C(O)(C#CC(O)(c2ccc(C)cc2)c2ccc(OCCN(CC)CC)cc2)c2ccc(C)cc2)cc1` (stereo not given), with 7.79%.

The target in another test is Hexose transporter 1 (Plasmodium falciparum) (UniProt O97467). The test can be described thus: ST_JUDE_LEISH: Cytotoxicity at 2uM final concentration against transgenic Leishmania Mexicana promastigotes LmPfHT that are glucose transport deficient and complemented with the Plasmodium falciparum hexose transporter. Activity is measured by DNA content using SYBR green in vitro. Format: functional.
In the case of `O=c1cc(NCCCNCc2cc(F)cc(C(F)(F)F)c2)[nH]c2ccccc12`, the inhibition was -0.14%. `Cc1cc(N)c2cc(NC(=O)c3cc(C(F)(F)F)cc(C(F)(F)F)c3)ccc2n1`: the inhibition was determined as 1.04%.

As to `O=C(/C=C/c1ccc(Cl)c(Cl)c1)NCCCCCN1CCCC(C(=O)Nc2ccc(Cl)cc2)C1` (stereo not given), the inhibition amounted to 5.09%.

On to `CCN(CCCN1CCCCC1)c1cc(C)nc(Nc2ccc(Br)cc2F)n1`, for which the inhibition was 2.96%. Same read-out and setting: then `O=C(CCN1CCCCC1)Nc1ccc(Nc2nccc(NCC(O)c3ccccc3)n2)cc1` (stereo not given), with -1.09%; and `CC(=O)Nc1ccc(Nc2ncc([N+](=O)[O-])c(Nc3ccccc3C(N)=O)n2)cc1`, with 1.61%. In the case of `CC(C)C[C@H](NC(=O)c1ccc(OCCN2CCOCC2)cc1)C(=O)N[C@H](/C=N/N1CCNC1=O)CCc1ccccc1`, the inhibition came out at 6.05%.

For `CCn1c(SC)nnc1C1CCCN(CC(=O)Nc2nc3ccc(OC)cc3s2)C1` (stereo not given), the inhibition was 3.27%.

With `Cc1cccc2nc(-c3cccc(-c4cccc(NC(=O)CC5NC(=O)c6ccccc65)c4)c3)[nH]c12` (stereo not given), the inhibition worked out at 1.34%. Same read-out and setting: then `CC(Nc1ccc2c(c1)OCCO2)C(=O)Nc1cc(C(F)(F)F)ccc1N1CCOCC1` (stereo not given), with 8.1%; and `NC(=O)N1CCN(Cc2ccc(Br)cc2)CC1`, with 1.05%; and `COC(=O)Cn1c(C2CCN(CC3CCN(C(=O)/C=C/c4ccc(Cl)c(Cl)c4)CC3)CC2)nc2ccccc21`, with 0.62%. Consider `O=C(Nc1cccc(F)c1)N[C@H]1CCN(CCCCCNC(=O)C2CC2c2ccc(Cl)c(Cl)c2)C1` (stereo not given in full), for which the inhibition is 3.61%. The same measure, in the same setting: in the case of `CCN(CCCN1CCCCC1)c1cc(C)nc(Nc2cc(Cl)ccc2C)n1` it was 1.77%; in that of `CCN(CCCN1CCCCC1)c1cc(C)nc(Nc2ccc(F)c(C(F)(F)F)c2)n1`, -1.38%; in that of `CCNc1cc(C)nc(Nc2ccc(NS(=O)(=O)c3ccccc3)cc2)n1`, 11%. Same read-out and setting: then `CS(=O)(=O)Cc1ccc(Nc2nccc(-c3c(-c4cccc(NC(=O)c5c(F)cccc5F)c4)nn4ccccc34)n2)cc1`, with 18.8%.

Turning to `COc1ccc2nccc(NCC3(O)CCC(NCc4cc5c(cn4)OCCO5)CC3)c2n1` (stereo not given), the inhibition was -1.9%.

Regarding `c1ccc(C2=NN=C(c3ccccn3)C3C4CC(C23)C2C3CC(c5ccccc53)C42)nc1` (stereo not given), the inhibition came out at 4.38%. As to `Cc1ccc(NC(=O)NCCCCCN2CCC(c3c[nH]c4ccccc34)CC2)cc1I`, the inhibition is 3.64%.

`Clc1ccc(Nc2nc(-c3ccccn3)cs2)nc1`: the inhibition was found to be 27.3%. Same read-out and setting: then `O=C(Nc1ccc(F)cc1)NC1CCN(c2ccnc3cc(Cl)ccc23)C1` (stereo not given), with -1.17%; and `CCOC(=O)Cn1ccc2c(NCc3ccccc3)nc(C)nc21`, with 1.38%. Consider `O=C(CCc1c[nH]cn1)Nc1ccc(-c2ccc(-c3nc4cc(F)ccc4[nH]3)cc2)cc1`, for which the inhibition was 1.73%.

As for `CO/C(=C\C=C\c1cc2cc(Cl)c(Cl)cc2[nH]1)C(=O)NCCCN1CCN(c2ccncc2)CC1`, the inhibition was 3.18%. Still for that read-out and setting: in the case of `COc1cccc(Nc2nccc(NCC(O)c3ccc(C(F)(F)F)cc3)n2)c1` (stereo not given) it was 8.55%. On the same count and under the same terms, then `O=C(NC1CCN(Cc2ccsc2)CC1)c1ccc(-c2cccc(C(F)(F)F)c2)s1`, with 9.07%; and `COc1ccc2nccc([C@@H](O)CN3CCC(NCC4COc5ccccc5O4)CC3)c2c1` (stereo not given in full), with 8.69%.

In the case of `O=C(Nc1cccc2ccccc12)N1CCc2cc3nccc(N4CCN5CCC[C@H]5C4)c3cc21`, the inhibition came to 2.82%. Still for that read-out and setting: then `Cc1nc(C)c(-c2ccc(C(=O)c3ccc(Cl)cc3)cc2)c(O)c1Cl`, with 10.4%; and `CC(=O)c1ccc2c(c1)C(NC(=O)c1cccc(Cl)c1Cl)C(CO)C(C)(C)O2` (stereo not given), with 3.84%; and `Cc1cc(C(F)(F)F)n2nc(C3CCN(Cc4cc(C)c(O)c(C)c4)C3)cc2n1` (stereo not given), with 3.54%. Same read-out and setting: in the case of `Oc1ccc2nc(N3CCNCC3)nc(NCCCc3ccccc3)c2c1` it was -0.65%. The same measure, in the same setting: then `CCc1cn(CCOC)c2ccc(C(=O)N[C@@H](Cc3ccccc3)[C@H](O)CNC(C)(C)CCCC(C)C)cc12`, with 1.3%; and `COc1cc2c(cc1C(F)(F)F)N(C(=O)Nc1ccc(Br)cn1)CC2`, with 0.68%; and `N=C(N)c1ccc(NC(=O)c2cc(Sc3ccc(O)c(C(=O)Nc4ccc(C(=N)N)cc4)c3)ccc2O)cc1`, with 10.9%.

For `Cc1cccc2nc(-c3cccc(-c4cccc(NC(=O)c5cccnc5Cl)c4)c3)[nH]c12`, the inhibition came out at 2.51%. Still for that read-out and setting: in the case of `O=C(Nc1ccc(F)c(F)c1)c1ccc(CN2CCCN(Cc3cccc(O)c3)CC2)cc1` it was 2.77%; in that of `COc1ccccc1N1CCN(CCCCN(C(=O)Nc2cccc(Cl)c2)C(=O)Nc2cccc(Cl)c2)CC1`, 8.66%; in that of `CCN(CC)CCOc1ccc(C(O)(C#CC(O)(c2ccc(C)cc2)c2ccc(OCCN(CC)CC)cc2)c2ccc(C)cc2)cc1` (stereo not given), 8.63%.
